Data on 97 compounds can be found in PubChem BioAssay AID778 (Sanford-Burnham Center for Chemical Genomics, 2007).

The inhibition is the drop in the measured response relative to a control, in per cent.

Screen size: about 96,000 compounds; about 20,000 (21%) were called active. A selection follows. Unmarked numbers belong to inactive results.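 The calls were made as follows: active = CYP2C19 inhibition above a set limit at 5 µM in the primary screen (cut at about 50% in these data); inactive = the rest.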

This test deals with Cytochrome P450 2C19 (Homo sapiens) (UniProt P33261). In words: blockers of cytochrome P450 2C19 activity – biochemical, luminescence, ADME assay, primary screen (AID 778).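 Also: plate controls were negative control wells for no effect and 2.5 mM tranylcypromine positive control for full effect.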 The note with it: CYP2C19 Supersomes, luciferin-H EGE luminescence, 30 min; at 5 µM; active compounds read high.
Sequence of Cytochrome P450 2C19 (Homo sapiens) (P33261 whole entry, looked up): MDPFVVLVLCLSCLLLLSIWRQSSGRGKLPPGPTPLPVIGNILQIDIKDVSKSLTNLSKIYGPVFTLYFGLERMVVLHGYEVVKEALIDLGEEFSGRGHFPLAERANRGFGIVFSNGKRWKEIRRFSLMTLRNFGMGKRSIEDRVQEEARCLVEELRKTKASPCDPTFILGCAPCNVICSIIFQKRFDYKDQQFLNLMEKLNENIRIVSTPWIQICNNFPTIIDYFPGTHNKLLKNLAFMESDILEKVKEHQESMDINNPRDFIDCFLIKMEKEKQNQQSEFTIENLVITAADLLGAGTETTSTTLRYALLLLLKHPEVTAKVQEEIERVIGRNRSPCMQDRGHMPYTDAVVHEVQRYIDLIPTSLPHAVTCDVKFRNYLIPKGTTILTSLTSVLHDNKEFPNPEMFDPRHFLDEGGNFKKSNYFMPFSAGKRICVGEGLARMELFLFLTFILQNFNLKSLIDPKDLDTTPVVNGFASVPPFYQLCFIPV
For `CC(C)OC(=O)CN1C(=O)c2ccccc2C1=O`, the inhibition is 24%.

As for `CCc1cc2c(N3CCN(c4nnc(CC)s4)CC3)ncnc2s1`, the inhibition was 52.3% (active).

For the compound `Cc1cccc(NC(=O)CSc2nnc(-c3ccco3)o2)c1`, the inhibition is -7.9%.

With `CC1OC2C(OC1C)N(S(C)(=O)=O)CCN2S(C)(=O)=O` (configuration not stated), the inhibition is -4.8%.

For `O=C(c1cccc(C(=O)N2CCN(c3ccc(F)cc3)CC2)c1)N1CCN(c2ccc(F)cc2)CC1`, the inhibition was 81.8% (active).

Turning to `CN1/C(=C\C(=O)c2oc3ccccc3c2N)C(C)(C)c2ccccc21`, the inhibition is 47.9%.

Consider `Cc1nc2c(c(=O)n1Cc1ccco1)c1nc3ccccc3nc1n2Cc1ccccc1`, for which the inhibition was 3%.

As to `O=C(C1CCCO1)N1CCC(c2nc3ccccc3[nH]2)CC1` (configuration not stated), the inhibition was 20.9%.

Take `O=C1CC(c2cccc(F)c2)C2=C(CCCC2=O)N1` (configuration not stated): the inhibition was 8.1%.

Take `CC(C)C[C@H](NC(=O)NCCc1ccc(Cl)cc1)C(=O)O`: the inhibition was 2.7%.

As to `CCOc1cccc(NC(=O)C2CCCN(S(=O)(=O)c3ccc(OC)cc3)C2)c1` (configuration not stated), the inhibition is 48.2%.

As for `CCOc1ccc2nc(NC(=O)CSc3nc4c(c(=O)n(C)c(=O)n4C)n3CC)sc2c1`, the inhibition was 32.4%.

On to `COC(=O)c1ccccc1Sc1c(/C=N/OCc2ccc(Cl)cc2)c(C(F)(F)F)nn1C`, for which the inhibition is 72.6% (active).

Consider `COc1ccc(S(=O)(=O)Nc2ccc(S(=O)(=O)N3CCCCC3)cc2)cc1OC`, for which the inhibition is 52.3% (active).

As to `CC1(C)CC(=O)C=C(NCc2ccncc2)C1`, the inhibition is 31.5%.

For `Cc1ccc(N2C(=O)C3C(c4ccccc4)(C2=O)C3(c2ccccc2)c2ccccc2)cc1` (configuration not stated), the inhibition is 8.1%.

`Cn1cc(S(=O)(=O)N2CCC(Cc3ccccc3)CC2)c(=O)n(C)c1=O`: the inhibition was 69.7% (active).

In the case of `c1ccc(-c2cn3cccnc3n2)cc1`, the inhibition was 1.9%.

With `O=S(=O)(O)c1nc2ccccc2n1Cc1ccc(Cl)cc1`, the inhibition was 2.7%.

Consider `O=C1NC(c2ccncc2)Nc2sc3c(c21)CCCC3` (configuration not stated), for which the inhibition is 82.8% (active).

With `COC(=O)CN(c1nc(C)c(Cl)c(OC)n1)S(=O)(=O)c1ccc(C)cc1`, the inhibition was 19.1%.

For `c1cnc(Nc2nc(-c3ccc4ccccc4c3)cs2)nc1`, the inhibition was -3.4%.

With `Cc1cc(C(=O)OCC(=O)Nc2ccc(F)c(F)c2)c(C)o1`, the inhibition is 95% (active).

Regarding `COc1ccc(-c2noc(-c3cccc(OC)c3OC)n2)cc1OC`, the inhibition was 22.7%.

With `COc1ccc(-n2nnc3c(=O)n(CC(=O)OCc4ccccc4)cnc32)cc1`, the inhibition was 3.9%.

On to `Cc1cc(NCc2ccco2)n2c(nc3ccccc32)c1C#N`, for which the inhibition is 0.2%.

Take `CCCS(=O)(=O)N1CCC(C(=O)NCCCN(C)Cc2ccccc2)CC1`: the inhibition is 6.8%.

As to `Cn1nnnc1SCC(=O)N1CCN(Cc2ccccc2)CC1`, the inhibition is 38.9%.

Regarding `Cc1ccc(C(=O)N2CCN(C3CCCCC3)CC2)s1`, the inhibition is 52.8% (active).

Turning to `O=C(N/N=C\c1cccc(Br)c1)c1ccccc1-n1cccc1`, the inhibition was 73.3% (active).

On to `CC(=O)Nc1ccc(S(=O)(=O)Nc2nc3n(n2)C(c2ccccc2)CC(=O)N3)cc1` (configuration not stated), for which the inhibition was -6%.

For `COc1cc(C2C(C#N)=C(C)NC3=C2C(=O)CC(C)(C)C3)ccc1O` (configuration not stated), the inhibition was 20.5%.

With `COCc1cc(=O)[nH]c2cc(NC(=O)C(F)(F)F)c(C)cc12`, the inhibition is 0.8%.

With `CSc1ccc(C#N)cc1NC(=O)c1cccc(Cl)c1`, the inhibition was 17.9%.

`CCOc1c(N2CCCCC2)c(=O)c1=O`: the inhibition is -3.9%.

Consider `O=C(c1ccc(Cl)cc1)c1ccc(OCC(O)CN2CCCCC2)cc1` (configuration not stated), for which the inhibition was 8.8%.

For the compound `O=C(O)/C=C/C(=O)Nc1ccc(F)cc1F`, the inhibition was 5.3%.

Take `CC(=O)Nc1ccc(NS(=O)(=O)c2cc(C)sc2C)cc1`: the inhibition was 93.5% (active).

As to `CC(C)(C)n1nc2c(c1NC(=O)c1ccc(S(=O)(=O)N3CCCC3)cc1)CS(=O)C2` (configuration not stated), the inhibition was 10.7%.

Turning to `Cn1c(CC(=O)Nc2ccccc2)nnc1SCC(=O)c1ccccc1`, the inhibition is 33.2%.

Take `C#CC(C)(C)NC(=O)CSc1nc2c(c(=O)n(C)c(=O)n2C)n1CCCC`: the inhibition was -7.1%.

Consider `CC(C)(O)C(=O)NN(C(=O)c1ccccc1)c1cccc(Br)c1`, for which the inhibition is 2.5%.

As for `Cn1c(=O)[nH]c(=O)c2c1nc(CN(Cc1ccccc1)Cc1ccccc1)n2CCN1CCOCC1`, the inhibition is 14.9%.

Turning to `Cc1ccc(-c2cnc(NC(=O)CCC(=O)N(C)Cc3ccccc3)n2C)cc1`, the inhibition was 1%.

For the compound `O=C(CCC(=O)OCc1cccc(C(=O)Oc2ccccc2)c1)Nc1cccc2ccccc12`, the inhibition was 3.8%.

For the compound `C=CCn1c(SCC(=O)NCc2ccccc2)nnc1-c1cc(Br)ccc1O`, the inhibition is 91.6% (active).

`CCOC(=O)c1nnn(-c2nonc2-n2cccc2)c1CN1CCOCC1`: the inhibition is 3.7%.

Turning to `Cc1cc(NC(=O)c2cccc(N3C(=O)CCC3=O)c2)no1`, the inhibition is 3%.

Turning to `CCOc1ccc(NC(=O)C2CC(=O)N=C(N)S2)cc1` (configuration not stated), the inhibition was -0.4%.

In the case of `O=C(CSc1nnc(-c2cnccn2)n1Cc1ccco1)c1ccc(Cl)c(Cl)c1`, the inhibition is 5.6%.

Regarding `CCc1ccc(CCC(=O)Nc2ccc(S(N)(=O)=O)cc2)o1`, the inhibition is -6.2%.

Consider `CN(C(=O)c1ccccn1)c1nnc(-c2ccccn2)s1`, for which the inhibition is 1.1%.

Regarding `CCCCn1c(SCc2ncc(-c3ccccc3)o2)nc2cc(S(N)(=O)=O)ccc21`, the inhibition is 25%.

As for `COc1ccc2[nH]c(=O)c(-c3noc(-c4ccc(F)cc4)n3)cc2c1`, the inhibition was -20.6%.

In the case of `Cc1cccc(OCc2nnc(SCC(=O)N3CCN(C(=O)c4ccco4)CC3)n2C)c1C`, the inhibition was 1.1%.

Consider `O=C(/C=C/Nc1ccccc1)c1cnc(-c2ccccc2)s1`, for which the inhibition is 0.3%.

In the case of `CC(=O)c1c(N)n(C)c(=O)n(C)c1=O`, the inhibition is 0.9%.

On to `CNC(=O)Nc1cc(C(C)(C)C)no1`, for which the inhibition is 32.3%.

`O=C(Nc1ccc2c(c1)OCO2)C1CC(c2c(F)cccc2Cl)=NO1` (configuration not stated): the inhibition was 92.7% (active).

For the compound `COc1cc2c(cc1OC)C(c1ccncc1)CC(=O)N2` (configuration not stated), the inhibition was 16.4%.

On to `NC(=O)C1CCN(C(=O)c2ccc(-c3ccccc3)cc2)CC1`, for which the inhibition is 9.6%.

With `O=C(NCc1cccnc1)c1ccc(CS(=O)(=O)c2ccc(Br)cc2)o1`, the inhibition was 100% (active).

As to `O=C(c1ccc(CN2CCOCC2)cc1)N1CCN(c2ccccc2F)CC1`, the inhibition is 9.5%.

`O=C1CCN(C(=O)Nc2ccccc2)N1`: the inhibition was -3.2%.

As to `COCc1nnc(NC(=O)CS(=O)(=O)Cc2ccccc2)s1`, the inhibition is 1.9%.

For the compound `Cc1ccc(NC(=O)Nc2ccc3oc(C)nc3c2)cc1`, the inhibition is 3%.

Take `CC(=O)Oc1cc2c(C(=O)NCCN3CCOCC3)c(C)oc2c2ccccc12`: the inhibition is 34.2%.

As to `CCN(Cc1cc2cc(C)ccc2[nH]c1=O)S(=O)(=O)c1ccccc1`, the inhibition is 31.8%.

In the case of `CCOC(=O)c1[nH]c2ccc(C)cc2c1N=C(C)N(C)C`, the inhibition was -13%.

For `O=C(c1ccc(-n2cnnn2)cc1)N1CCN(C(c2ccccc2)c2ccccc2)CC1`, the inhibition was 71.6% (active).

`CCCn1c(=O)c2ccccc2n2c(SCC(=O)/C(C#N)=C(\C)N)nnc12`: the inhibition was 4.2%.

Consider `O=C(Nc1ccc(-n2ccnc2P(=O)(O)c2ccccc2)cc1)c1ccccc1Br`, for which the inhibition was 96.9% (active).

Take `Cc1ccc2nc(NC3=NCN(CCc4ccccc4)CN3)nc(C)c2c1`: the inhibition is -14.5%.

In the case of `CCc1cc(Br)ccc1NC(=O)C1CCCO1` (configuration not stated), the inhibition was 30.5%.

Consider `O=c1cc(O)nc(SCc2ccccc2Cl)[nH]1`, for which the inhibition is 1.2%.

Take `N#Cc1nc(COc2ccc(-c3ccccc3)cc2)oc1NCc1cccnc1`: the inhibition is 51.7% (active).

For `CC1CC(C)CN(S(=O)(=O)c2cccc(C(=O)N3C(=O)c4cccc(N)c4C3=O)c2)C1` (configuration not stated), the inhibition is 5.9%.

As for `O=C(Oc1ccc([N+](=O)[O-])cc1)c1ccc2ccccc2n1`, the inhibition is 0%.

Take `O=C(/C=C/c1ccc(Cl)cc1Cl)NCc1ccco1`: the inhibition was 31.8%.

`CCC(C(=O)Nc1ncccn1)(C(F)(F)F)C(F)(F)F`: the inhibition was -8.1%.

Take `COC(=O)C(C)N(C#N)c1nc(C)nc(C)n1` (configuration not stated): the inhibition was 15.2%.

Consider `Cc1ccc(C(C(=O)NC2CCCCC2)N(C(=O)c2csnn2)C2CC2)o1` (configuration not stated), for which the inhibition is 50% (active).

In the case of `COC(=O)c1ccc(Sc2ccc(F)cc2)c(N)c1`, the inhibition was 94.3% (active).

With `COc1ccccc1C(=O)NN1C(=O)C2C3C=CC(O3)C2C1=O` (configuration not stated), the inhibition is -6.1%.

Turning to `Cc1cccc(N(CC(=O)Nc2ccc(-c3nc4ccc(C)cc4s3)cc2)S(C)(=O)=O)c1`, the inhibition is 1.8%.

`COc1ccc(CCN(C)C(=O)C2CCCN(Cc3ccc(OC)c(OC)c3)C2)cc1OC` (configuration not stated): the inhibition was 13.3%.

As for `Cc1ccc(Nc2nc(-c3sc(NC(=O)c4ccccc4)nc3C)cs2)cc1`, the inhibition is 17.1%.

Regarding `Cc1nc(-c2ccccc2)sc1C(=O)/C=C/c1ccccc1`, the inhibition is 16.8%.

As for `FC(F)Oc1ccccc1C1CC(c2ccc(Br)s2)Nc2ncnn21` (configuration not stated), the inhibition was 98.5% (active).

Turning to `O=C(Cc1cccc2ccccc12)Nc1ccc2oc(-c3ccccc3)nc2c1`, the inhibition was 5.7%.

For `O=C(O)c1ccc(COCC(F)(F)F)cc1`, the inhibition was -5.4%.

As for `O=S(=O)(NCCNS(=O)(=O)c1ccccc1)c1ccccc1`, the inhibition is 89% (active).

For the compound `CC(=O)c1ccc(NC(=O)N[C@@H](Cc2ccccc2)C(=O)O)cc1`, the inhibition was 28.5%.

For the compound `Cc1nc(-c2ccc(NC(=O)c3cccs3)cc2)cs1`, the inhibition was 12.8%.

On to `CCOC(=O)c1cc2occc2n1CC(=O)N1CCN(C(=O)c2ccco2)CC1`, for which the inhibition is -4%.

As for `Cc1ccccc1NC(=S)Nc1cccc([N+](=O)[O-])c1`, the inhibition was 46.2%.

With `CCn1nc(NC(=O)c2ccco2)c2cc3ccc(C)cc3nc21`, the inhibition was 7.9%.
